Experiment [1] is described as follows: NCI Yeast Anticancer Drug Screen. Data for the rad50 strain (AID 155).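 Further: 0% = growth of vehicle-only cultures of the same strain.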 Conditions: S. cerevisiae rad50 strain growth inhibition, active compounds read high. The essentials: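 Yeast carrying a defined DNA repair defect were exposed to test compounds, and growth was compared with vehicle-treated controls to give percent inhibition.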
Experiment [2] is described as follows: NCI Yeast Anticancer Drug Screen. Data for the mec2-1 strain (AID 157). The following applies: S. cerevisiae mec2-1 strain, active compounds read high. Summed up: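 Cells of the genetically defined mec2-1 yeast strain are incubated with test compound. Inhibition of growth is calculated against vehicle-treated controls.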
Experiment [3] is described as follows: NCI Yeast Anticancer Drug Screen. Data for the sgs1 mgt1 strain (AID 161).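 Further: 0% = growth of cultures given vehicle only.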 The following applies: S. cerevisiae sgs1 mgt1 strain, active compounds read high. Summed up: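 Genetically altered yeast, compound exposure, growth inhibition relative to vehicle.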
Experiment [4] in a line: NCI Yeast Anticancer Drug Screen. Data for the cln2 rad14 strain (AID 165).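 Further: 0% = growth equal to vehicle treated cultures.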 Conditions: S. cerevisiae cln2 rad14 strain, active compounds read high. Summed up:
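The screen exposed genetically defined yeast (cln2 rad14) to test compounds and scored growth inhibition relative to vehicle-treated controls.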

A short description of experiment [5]: NCI Yeast Anticancer Drug Screen. Data for the bub3 strain (AID 167). The following applies: S. cerevisiae bub3 mutant strain, active compounds read high. The essentials:
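Compounds were applied to a genetically altered yeast strain carrying a cell-cycle control defect. Growth inhibition was scored against vehicle-treated controls.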

Experiment [6] in a line: NCI Yeast Anticancer Drug Screen. Data for the mlh1 rad18 strain (AID 175). Conditions: S. cerevisiae mlh1 rad18 strain growth inhibition, active compounds read high. The essentials:
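Compound-treated yeast growth, normalised to vehicle controls. Strain bears defined DNA repair mutations.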

Where [7] appears, read: at 5.0 µM (retest, dose inferred, filed as 0.5).
[8] abbreviates: at 50.0 µM (retest, dose inferred, filed as 5.0).

Compounds without any hit were thinned out: in the full panel of roughly 79,000, 15% have a hit. Unmarked numbers belong to inactive results. Active and inactive are the calls of the source. No stated cut-off is given here; in the data, active means growth inhibition above about 70%; inactive means the rest.

For the compound `O=C(O)c1ccccc1Cc1ccc2c(c1)Cc1ccccc1-2`, the growth inhibition in experiment [1] (setting [7]) was 2%; in experiment [1] (setting [8]), 76% (active); in experiment [1] (at 50.0 µM), 62.5%; in experiment [2] (setting [7]), -5%; in experiment [2] (setting [8]) it was 67%; in experiment [2] (at 50.0 µM) it was 66.3%. Also, the growth inhibition in experiment [3] (setting [7]) was 6%; in experiment [3] (setting [8]), 89% (active); in experiment [3] (at 50.0 µM), 63.5%; in experiment [4] (setting [7]), -19%; in experiment [4] (setting [8]), 88% (active); in experiment [4] (at 50.0 µM) it was 71.2% (active). Moreover, the growth inhibition was -6% in experiment [5] (setting [7]); 68% in experiment [5] (setting [8]); 50.4% in experiment [5] (at 50.0 µM); 14% in experiment [6] (setting [7]); 80% (active) in experiment [6] (setting [8]); 79.2% (active) in experiment [6] (at 50.0 µM).
With `CCOC(=O)c1cnc(SCc2ccc(Cl)cc2Cl)nc1Cl`, the growth inhibition in experiment [1] (setting [7]) was 1%; in experiment [1] (setting [8]), 47%; in experiment [1] (at 50.0 µM) it was 38.4%; in experiment [2] (setting [7]), 0%; in experiment [2] (setting [8]), 73% (active); in experiment [2] (at 50.0 µM) it was 54.6%. Besides, the growth inhibition in experiment [3] (setting [7]) is 16%; in experiment [3] (setting [8]), 66%; in experiment [3] (at 50.0 µM), 58.5%; in experiment [4] (setting [7]) it was -3%; in experiment [4] (setting [8]), 59%; in experiment [4] (at 50.0 µM) it was 71.8% (active). For the same compound, the growth inhibition is 0% in experiment [5] (setting [7]); 54% in experiment [5] (setting [8]); 25.7% in experiment [5] (at 50.0 µM); 0% in experiment [6] (setting [7]); 62% in experiment [6] (setting [8]); 65% in experiment [6] (at 50.0 µM).
`O=C(CNC(=O)OCc1ccccc1)Oc1ccc([N+](=O)[O-])cc1`: the growth inhibition was -9% in experiment [1] (setting [7]); -1% in experiment [1] (setting [8]); 22.1% in experiment [1] (at 50.0 µM); -1% in experiment [2] (setting [7]); 38% in experiment [2] (setting [8]); 58.4% in experiment [2] (at 50.0 µM). The growth inhibition in experiment [3] (setting [7]) was 3%; in experiment [3] (setting [8]), 7%; in experiment [3] (at 50.0 µM) it was 48.6%; in experiment [4] (setting [7]), -42%; in experiment [4] (setting [8]), -56%; in experiment [4] (at 50.0 µM) it was -60.2%. For the same compound, the growth inhibition in experiment [5] (setting [7]) is -5%; in experiment [5] (setting [8]) it was 0%; in experiment [5] (at 50.0 µM) it was 64.2%; in experiment [6] (setting [7]), 12%; in experiment [6] (setting [8]) it was 36%; in experiment [6] (at 50.0 µM), 73.7% (active).
In the case of `COc1ccc(C2=C(Cl)C(=O)N(c3ccc(OC)cc3OC)C(=O)C2(Cl)Cl)cc1`, the growth inhibition was 4% in experiment [1] (setting [7]); 42% in experiment [1] (setting [8]); 74.5% (active) in experiment [1] (at 50.0 µM); -9% in experiment [2] (setting [7]); 36% in experiment [2] (setting [8]); 89.9% (active) in experiment [2] (at 50.0 µM). Moreover, the growth inhibition is 5% in experiment [3] (setting [7]); 54% in experiment [3] (setting [8]); 70.8% (active) in experiment [3] (at 50.0 µM); -9% in experiment [4] (setting [7]); 25% in experiment [4] (setting [8]); 44.5% in experiment [4] (at 50.0 µM). In addition, the growth inhibition is -5% in experiment [5] (setting [7]); 28% in experiment [5] (setting [8]); 56.5% in experiment [5] (at 50.0 µM); 3% in experiment [6] (setting [7]); 8% in experiment [6] (setting [8]); 79.8% (active) in experiment [6] (at 50.0 µM).
Turning to `C[N+](C)(C)c1nc(N)nc2c1ncn2C1OC(CO)C(O)C1O` (configuration not stated), the growth inhibition in experiment [1] (setting [7]) is 9%; in experiment [1] (setting [8]), 15%; in experiment [1] (at 50.0 µM) it was 29.5%; in experiment [2] (setting [7]), 12%; in experiment [2] (setting [8]), -11%; in experiment [2] (at 50.0 µM), 6.5%. Further, the growth inhibition in experiment [3] (setting [7]) is 9%; in experiment [3] (setting [8]) it was 3%; in experiment [3] (at 50.0 µM) it was -40.6%; in experiment [4] (setting [7]) it was -20%; in experiment [4] (setting [8]) it was -2%; in experiment [4] (at 50.0 µM) it was 70.3% (active). Besides, the growth inhibition in experiment [5] (setting [7]) is 1%; in experiment [5] (setting [8]) it was -1%; in experiment [5] (at 50.0 µM), -27.2%; in experiment [6] (setting [7]) it was 5%; in experiment [6] (setting [8]), 16%; in experiment [6] (at 50.0 µM), 11%.
Consider `O=Nc1ccccc1N=O`, for which the growth inhibition in experiment [1] (setting [7]) was 48%; in experiment [1] (setting [8]) it was 99% (active); in experiment [1] (at 50.0 µM), 99.5% (active); in experiment [2] (setting [7]), 30%; in experiment [2] (setting [8]), 99% (active); in experiment [2] (at 50.0 µM) it was 99.4% (active). Also, the growth inhibition is 59% in experiment [3] (setting [7]); 99% (active) in experiment [3] (setting [8]); 99.2% (active) in experiment [3] (at 50.0 µM); 36% in experiment [4] (setting [7]); 97% (active) in experiment [4] (setting [8]); 98.3% (active) in experiment [4] (at 50.0 µM). Moreover, the growth inhibition was 80% (active) in experiment [5] (setting [7]); 99% (active) in experiment [5] (setting [8]); 99.3% (active) in experiment [5] (at 50.0 µM); 91% (active) in experiment [6] (setting [7]); 99% (active) in experiment [6] (setting [8]); 99.4% (active) in experiment [6] (at 50.0 µM).
As for `Nc1n[n+](-c2ccccc2)no1`, the growth inhibition was 34% in experiment [1] (setting [7]); 81% (active) in experiment [1] (setting [8]); 61% in experiment [1] (at 50.0 µM); 16% in experiment [2] (setting [7]); 46% in experiment [2] (setting [8]); 33.4% in experiment [2] (at 50.0 µM). Further, the growth inhibition in experiment [3] (setting [7]) was 24%; in experiment [3] (setting [8]) it was 60%; in experiment [3] (at 50.0 µM), 56.6%; in experiment [4] (setting [7]) it was 45%; in experiment [4] (setting [8]), 59%; in experiment [4] (at 50.0 µM) it was 23%. Further, the growth inhibition was 43% in experiment [5] (setting [7]); 59% in experiment [5] (setting [8]); 45.2% in experiment [5] (at 50.0 µM); 31% in experiment [6] (setting [7]); 68% in experiment [6] (setting [8]); 70.6% (active) in experiment [6] (at 50.0 µM).
Take `O=C1Nc2ccccc2/C1=C/c1ccc(Cl)c(Cl)c1`: the growth inhibition in experiment [1] (setting [7]) was -1%; in experiment [1] (setting [8]), 71% (active); in experiment [1] (at 50.0 µM) it was 78.3% (active); in experiment [2] (setting [7]), -8%; in experiment [2] (setting [8]), 89% (active); in experiment [2] (at 50.0 µM), 80.3% (active). Moreover, the growth inhibition in experiment [3] (setting [7]) was -4%; in experiment [3] (setting [8]), 73% (active); in experiment [3] (at 50.0 µM), 65.5%; in experiment [4] (setting [7]) it was 20%; in experiment [4] (setting [8]) it was 94% (active); in experiment [4] (at 50.0 µM), 74.1% (active). In addition, the growth inhibition in experiment [5] (setting [7]) was -10%; in experiment [5] (setting [8]), 94% (active); in experiment [5] (at 50.0 µM), 74.7% (active); in experiment [6] (setting [7]) it was 5%; in experiment [6] (setting [8]), 89% (active); in experiment [6] (at 50.0 µM) it was 78% (active).
`CN1C=CC(C(O)(c2ccccc2)c2ccccc2)CC1` (configuration not stated): the growth inhibition was -2% in experiment [1] (setting [7]); 1% in experiment [1] (setting [8]); 1.25% in experiment [1] (at 50.0 µM); -6% in experiment [2] (setting [7]); 8% in experiment [2] (setting [8]); 19.3% in experiment [2] (at 50.0 µM). The growth inhibition was 2% in experiment [3] (setting [7]); 0% in experiment [3] (setting [8]); 10% in experiment [3] (at 50.0 µM); -5% in experiment [4] (setting [7]); 4% in experiment [4] (setting [8]); 51.6% in experiment [4] (at 50.0 µM). The growth inhibition is -5% in experiment [5] (setting [7]); -3% in experiment [5] (setting [8]); 16.7% in experiment [5] (at 50.0 µM); -4% in experiment [6] (setting [7]); 5% in experiment [6] (setting [8]); 22.8% in experiment [6] (at 50.0 µM).

For the origin of these results see PubChem BioAssay (NCI).
